Test results: PubChem BioAssay AID1214 (Sanford-Burnham Center for Chemical Genomics, 2008)
Screen size: about 190,000 compounds; about 10 (0.005%) were called active.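 Rule for the calls: active = activation factor of 2 or more at 20 µM, relative to plate controls; inactive = the rest.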 Only a sample is shown.

Each molecule was assayed against Mannose-6-phosphate isomerase (Homo sapiens) (UniProt P34949) (assay: activators of human PMI, primary screen, biochemical, fluorescence intensity, near-Km mannose 6-phosphate (AID 1214)). Conditions: purified human PMI, coupled resazurin fluorescence, 20 min; at 20 µM; stronger effect = higher value; 1 = vehicle control, 0 substrate-free wells.
Chain of Mannose-6-phosphate isomerase (Homo sapiens) (P34949 whole entry, looked up): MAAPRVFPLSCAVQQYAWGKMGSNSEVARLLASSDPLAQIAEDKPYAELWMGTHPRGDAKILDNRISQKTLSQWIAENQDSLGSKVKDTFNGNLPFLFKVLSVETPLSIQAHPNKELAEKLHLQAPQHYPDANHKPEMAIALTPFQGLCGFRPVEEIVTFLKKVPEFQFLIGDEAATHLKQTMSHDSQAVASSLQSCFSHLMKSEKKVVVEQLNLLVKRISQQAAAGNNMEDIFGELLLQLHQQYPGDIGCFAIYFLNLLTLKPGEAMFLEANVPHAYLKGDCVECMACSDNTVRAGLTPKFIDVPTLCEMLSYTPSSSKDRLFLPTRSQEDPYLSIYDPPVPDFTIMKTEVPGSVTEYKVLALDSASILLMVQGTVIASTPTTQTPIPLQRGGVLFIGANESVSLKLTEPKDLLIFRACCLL

Activation factor, inactive:
CCOC(=O)c1c(C)[nH]c(C2=NNC(=NC(C)COC)SC2)c1C (stereo not given) 1.3, Cc1cc(-c2n[nH]c(=S)n2-c2ccc(C)c(C)c2)no1 1, CCC(=O)Nc1c(C)n[nH]c1C 0.9, Cc1ccc(OCc2n[nH]c(=S)n2-c2ccc(C)cc2)cc1 0.8, CNc1nc(Nc2ccc(C)c(Cl)c2)nc(N)c1[N+](=O)[O-] 0.9, O=C(NCCCNc1ccc([N+](=O)[O-])cc1Cl)c1ccccc1F 1.1, COc1ccc(/C=C(\NC(=O)c2ccc(OCC(C)C)cc2)C(=O)OCc2ccco2)cc1 0.9, O=C1CCC/C(=N\NC(=O)NC2CCCCC2)C1 0.8, O=C(CSc1ccccc1)Nc1nnc(/C=C/c2ccccc2)s1 0.9, COC(=O)CNC(=O)c1ccc(OC2CCN(C(=O)C3CC3)CC2)cc1 0.9, COc1cc(/C=C/C(=O)N2c3ccccc3Sc3ccc(C(F)(F)F)cc32)cc(OC)c1OC 0.9, O=C1/C(=C\c2ccccc2Cl)SC(=S)N1CCC(=O)N1CCCc2ccccc21 0.9, CNC(=O)NC(=O)CSc1nnc(-c2ccc(F)cc2)n1CC1CCCO1 (stereo not given) 1, Nc1cc(C(F)(F)F)ccc1N1CCOCC1 1, COc1cc(C2C(N3C(=O)c4ccccc4C3=O)C(=O)N2c2ccc(C)c(C)c2)cc(OC)c1OC (stereo not given) 0.9, OCC(CO)(CO)NCc1ccc(-c2ccccc2)cc1 1, COc1ccc(Cl)cc1-n1c(C)cc(C(=O)OCC(=O)N2CC(=O)Nc3ccccc32)c1C 0.9, COc1cc(/C=N/NC(=O)CCc2n[nH]c(=O)[nH]c2=O)ccc1O 0.9, COc1cccc(CN(C)CC(=O)Nc2ccccc2C(=O)Nc2ccccc2)c1 0.9, COc1ccccc1CNC(=O)COc1ccc(C)nc1[N+](=O)[O-] 1.1, O=C(N/N=C/c1ccc([N+](=O)[O-])o1)c1cn(-c2ccccc2)nc1-c1ccc(F)cc1 1.4, Cc1ccc(C)c(NC(=S)NNC(=S)Nc2ccc(C(C)C)cc2)c1 0.8, N=C1C(=O)OCC1c1ccccc1NC(=O)CN1CCCCC1 (stereo not given) 1.1, C=CCOc1c(Br)cc(/C=N\n2nnnc2N)cc1OC 1.1, O=C(Nc1cccnc1)c1cc2cc(Br)ccc2oc1=O 1, COCC(C)NC(=O)COc1nncc2ccccc12 (stereo not given) 1.2, C=CCN1C2CCCC1CC(NC(=S)Nc1cccc(OC)c1)C2 (stereo not given) 0.9, CCNC(=O)NNC(=O)C1CC(c2cccs2)=NO1 (stereo not given) 1, CCc1cccc(NC(=O)CCC(=O)O)c1 1, NC(=O)COC(=O)c1sc2cc(F)ccc2c1Cl 1.2, CCOC(=O)N1CCN(Cc2nc3ccc([N+](=O)[O-])cc3c(=O)n2-c2cccc(OC)c2)CC1 1, COc1ccccc1CNC(=O)C1Cc2ccccc2C(=O)O1 (stereo not given) 0.9, O=C(/C=C/c1ccccc1)Oc1coc(CSc2ncccn2)cc1=O 1, COc1ccc(Br)cc1CN(C)CC(=O)Nc1cc(Cl)cc(Cl)c1 0.8, Cc1ccc(/C([O-])=C(/C(=S)NCc2ccco2)[n+]2ccccc2)cc1[N+](=O)[O-] 1, CN(C)/C=C(/C(=O)c1ccc(F)cc1)S(=O)(=O)c1ccc(F)cc1 1.2, O=S(=O)(c1ccc2c(c1)OCCO2)N1CCc2ccccc21 0.9, N#C/C(C(=S)Nc1ccccc1)=C1/NN=C(N2CCOCC2)N1c1ccccc1 1, CCN(CC)S(=O)(=O)c1ccc(N2CCOCC2)c(NC(=O)C2COc3ccccc3O2)c1 (stereo not given) 1, COc1ccc(NC(=O)CN(Cc2ccccc2)S(C)(=O)=O)cc1OC 0.9, COc1ccccc1N(CC(=O)Nc1ccc(C(F)(F)F)cc1)S(C)(=O)=O 1, O=C(Cc1cccs1)N(CC1CCCO1)C1(C(=O)NC2CCCCC2)CCCCC1 (stereo not given) 1.1, O=C(OCC1O[C@@H](OC(=O)c2cc(O)c(O)c(O)c2)[C@@H](OC(=O)c2cc(O)c(O)c(O)c2)[C@@H](OC(=O)c2cc(O)c(O)c(O)c2)[C@@H]1OC(=O)c1cc(O)c(O)c(O)c1)c1cc(O)c(O)c(O)c1 (stereo not given in full) 0.4, CC[n+]1c(C)n(-c2ccccc2)c2ccc(NC(C)=O)cc21 0.5, Cc1c(C(=O)Nc2cccc(Cl)c2)cn2c(nc3ccccc32)c1C#N 1.1, O=C(NCC(=O)N(CC1CCCO1)C(C(=O)NC1CCCCC1)c1ccccc1)c1ccco1 (stereo not given) 1.1, CC(C)(C)C1CCC(=NNC(=O)c2cc(-c3ccccc3)n[nH]2)CC1 (stereo not given) 1, O=C(CSc1cccc[n+]1[O-])NCCCc1ccccc1 1, O=c1cc(CO)oc(C(Nc2cccc([N+](=O)[O-])c2)c2ccccn2)c1O (stereo not given) 1, O=S(=O)(ON(c1ccccc1)S(=O)(=O)c1ccccc1)c1ccccc1 1.1, COc1ccc(CCNC(=O)COC(=O)C2CCCCC2)cc1 0.9, NS(=O)(=O)c1ccc(NC(=S)NC(=O)c2cccnc2)cc1 1, CCCCN1C(=O)/C(=C/C=C2/C=Cc3ccccc3N2CC)SC1=S 0.7, CCOC(=O)c1ccccc1NC(=S)N1CCC(C(N)=O)CC1 1, O=C(CN1C(=O)/C(=C\c2ccccc2F)SC1=S)Nc1nc2ccccc2s1 0.8, COC(=O)C(=Nc1ccccc1)/C(C(=O)C(=O)N(C)c1ccccc1)=C(\O)c1ccc(Cl)cc1 1.2, COC(=O)C1=C(N)Oc2c(oc(CO)cc2=O)C1c1c(F)cccc1Cl (stereo not given) 1.1, O=C(CCC1CCCN(C(=O)Cc2ccc(F)cc2)C1)N1CCN(c2ccccn2)CC1 (stereo not given) 1, CCOC(=O)CCCNC(=O)COC(=O)/C=C/c1ccc2c(c1)OCO2 1.1, COc1ccc(CCNC(=O)c2ccc(CS(=O)(=O)c3ccc(Br)cc3)o2)cc1OC 1, CC(C)CCN1CCN(C/C=C/c2ccco2)CC1CCO (stereo not given) 0.8, CCOC(=O)c1ccc(NNC(C)=O)c([N+](=O)[O-])c1 0.9, CC(=O)c1ccc(NC(=S)N(Cc2ccccc2)C(C)C2CC2)cc1 (stereo not given) 0.8, O=C(CN1CCCC1)N1CCN(c2ccccc2)CC1 0.8, O=C(CC1C(=O)NCCN1Cc1ccc(-c2ccccc2)cc1)NCc1ccncc1 (stereo not given) 1, CCOc1ccc(-n2c(SCC(=O)NC3CCS(=O)(=O)C3)nnc2-c2cccnc2)cc1 (stereo not given) 1, O=C(Nc1ccc(N2CCOCC2)cc1)c1ccc2c(c1)OCO2 0.9, CCC1CCCCN1C(=O)CSc1nc(C)cc(C)n1 (stereo not given) 1, CCCOC(=O)c1ccc(N2C(=O)c3ccccc3C2=O)cc1 1, O=C(CSc1ccc([N+](=O)[O-])cn1)Nc1ccc(N2CCOCC2)c(Cl)c1 1, COc1ccc(-c2cc(C(=O)NCCCn3ccnc3)no2)cc1 1, Cc1cccc(C)c1NC(=S)N(Cc1cccnc1)Cc1ccccc1Cl 0.9, COc1ccc(/C=C/CN2CCCC(C(=O)c3cc(F)ccc3F)C2)cc1 (stereo not given) 1, O=c1c2sccc2nc(SCc2cc(=O)n3ccccc3n2)n1-c1ccc(Br)cc1 0.9, O=C1CS(=O)CN1c1ccc(Oc2ccccc2)cc1 (stereo not given) 1, CC(=C/c1ccccc1)/C=N/NC(=O)c1cc(C)oc1C 0.9, CN1C(=O)C(CC(=O)Nc2ccccc2)S/C1=N/c1nccs1 (stereo not given) 1, CC(/C=C/C1(O)C(C)CC(=O)CC1(C)C)OC1OC(CO)C(O)C(O)C1O (stereo not given) 0.9, CCN(C(=O)COC(=O)c1ccc(COc2ccc3c(C)cc(=O)oc3c2)cc1)C1CCS(=O)(=O)C1 (stereo not given) 1, CCOC(=O)c1cc2c(=O)n3ccccc3nc2n(CC(C)C)c1=NC(=O)c1c(-c2c(F)cccc2Cl)noc1C 1, CCOc1ccc2nc(NCCNC(=O)C(C)(C)C)c(C)cc2c1 1, Cc1cccc(N(C(=O)Cc2cccs2)C(C(=O)NCc2ccco2)c2ccncc2)c1 (stereo not given) 0.9, COc1ccc(Cl)cc1NC(=O)NC(C)C(C)(C)C (stereo not given) 0.9, CC(C)CCN1CCN(Cc2cn[nH]c2C2CCCCC2)CC1CCO (stereo not given) 1, Cc1cccc(NC(=O)/C=C/c2ccc3c(c2)OCO3)n1 0.9, CC1=CC(=C(C#N)c2nc3ccccc3s2)C=C(C)N1c1ccc(F)cc1F 0.7, COc1cccc(/C=C/C(=O)Nc2ccc3c(c2)OCCO3)c1 1.1, Cc1c(NC(=S)NCc2ccc(F)cc2)cccc1[N+](=O)[O-] 0.8, Cc1ccc(-c2nn(-c3ccccc3)cc2/C=C/C(=O)Nc2cccc(S(N)(=O)=O)c2)cc1 0.9, COc1ccc(NC(=S)N2CCCC(CO)C2)c(OC)c1 (stereo not given) 1, COC(=O)c1c(C(=O)OC)c(-c2cccc(C)c2)n2c1CS(=O)C2 (stereo not given) 0.9, CCOC(=O)C1(O)CC(C)=NN1C(=O)c1cccc(Br)c1 (stereo not given) 1.1, Cc1ccc(-n2cc(CN(C)Cc3nccn3C)c(-c3cccc(C)c3)n2)cc1 0.8, O=C(CCNC(=O)c1ccc([N+](=O)[O-])cc1)Nc1ccccc1N1CCOCC1 1, CCCC(O)(CCC)C(=O)NN(C(=O)CCl)c1cccc(C)c1 1.1
